# Reference: the supplement of paper PMC11628255, “Interference of metal ions on the bioluminescent signal of firefly, Renilla, and NanoLuc luciferases in high-throughput screening assays” (Frontiers in Chemistry, 2024)
# ± gives the standard deviation of the averaged measurements.
# Test system: firefly luciferase (FLuc)
# Assay: residual bioluminescent signal relative to negative control without GSH; higher = less interference (more residual luciferase signal)
# Settings: screening conditions buffer
# Procedure: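 Selected metal salts at 3-4 concentrations tested on purified FLuc, NLuc or RLuc in screening buffer with 0, 0.2 or 2 mM glutathione added; 10 min enzyme pre-incubation at RT, luminescence 10 min after substrate. Signal normalised to negative control without GSH (% N_VALUE); triplicate wells.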
# [1] = metal salt concentration 1 mM, glutathione 0 mM
# [2] = metal salt concentration 1 mM, glutathione 0.2 mM
# [3] = metal salt concentration 1 mM, glutathione 2 mM
smiles,measurement,setting,value
O=[N+]([O-])[O-].[Ag+] [silver nitrate],residual bioluminescent signal,"metal salt concentration 0.0001 mM, glutathione 0 mM",58.4 ± 11%
same,residual bioluminescent signal,"metal salt concentration 0.0001 mM, glutathione 0.2 mM",63.3 ± 6%
same,residual bioluminescent signal,"metal salt concentration 0.0001 mM, glutathione 2 mM",0.242 ± 0.17%
same,residual bioluminescent signal,"metal salt concentration 0.000243 mM, glutathione 0 mM",1.26 ± 0.36%
same,residual bioluminescent signal,"metal salt concentration 0.000243 mM, glutathione 0.2 mM",64.7 ± 3.9%
same,residual bioluminescent signal,"metal salt concentration 0.000243 mM, glutathione 2 mM",0.483 ± 0.34%
same,residual bioluminescent signal,"metal salt concentration 0.0005 mM, glutathione 0 mM",0.58 ± 0.43%
same,residual bioluminescent signal,"metal salt concentration 0.0005 mM, glutathione 0.2 mM",61.9 ± 10%
same,residual bioluminescent signal,"metal salt concentration 0.0005 mM, glutathione 2 mM",0.58 ± 0.29%
same,residual bioluminescent signal,[1],0.435 ± 0.38%
same,residual bioluminescent signal,[2],0.918 ± 0.47%
same,residual bioluminescent signal,[3],0.531 ± 0.3%
O=[N+]([O-])[O-].O=[N+]([O-])[O-].[Cu+2] [copper(II) nitrate],residual bioluminescent signal,"metal salt concentration 0.05 mM, glutathione 0 mM",84.5 ± 15%
same,residual bioluminescent signal,"metal salt concentration 0.05 mM, glutathione 0.2 mM",54.9 ± 3.8%
same,residual bioluminescent signal,"metal salt concentration 0.05 mM, glutathione 2 mM",0.483 ± 0.17%
same,residual bioluminescent signal,"metal salt concentration 0.125 mM, glutathione 0 mM",86.3 ± 9.3%
same,residual bioluminescent signal,"metal salt concentration 0.125 mM, glutathione 0.2 mM",19.4 ± 1.1%
same,residual bioluminescent signal,"metal salt concentration 0.125 mM, glutathione 2 mM",0.531 ± 0.34%
same,residual bioluminescent signal,"metal salt concentration 0.2 mM, glutathione 0 mM",65.3 ± 11%
same,residual bioluminescent signal,"metal salt concentration 0.2 mM, glutathione 0.2 mM",5.12 ± 2%
same,residual bioluminescent signal,"metal salt concentration 0.2 mM, glutathione 2 mM",0.628 ± 0.44%
same,residual bioluminescent signal,[1],0.628 ± 0.47%
same,residual bioluminescent signal,[2],0.338 ± 0.17%
same,residual bioluminescent signal,[3],0.435 ± 0.25%
O=[N+]([O-])[O-].O=[N+]([O-])[O-].[Zn+2] [zinc nitrate],residual bioluminescent signal,"metal salt concentration 0.5 mM, glutathione 0 mM",100 ± 3.4%
same,residual bioluminescent signal,"metal salt concentration 0.5 mM, glutathione 0.2 mM",29.7 ± 6%
same,residual bioluminescent signal,"metal salt concentration 0.5 mM, glutathione 2 mM",0.435 ± 0.25%
same,residual bioluminescent signal,[1],1.06 ± 0.55%
same,residual bioluminescent signal,[2],0.918 ± 0.74%
same,residual bioluminescent signal,[3],0.387 ± 0.17%
same,residual bioluminescent signal,"metal salt concentration 1.20 mM, glutathione 0 mM",0.387 ± 0.17%
same,residual bioluminescent signal,"metal salt concentration 1.20 mM, glutathione 0.2 mM",0.676 ± 0.36%
same,residual bioluminescent signal,"metal salt concentration 1.20 mM, glutathione 2 mM",0.676 ± 0.36%
same,residual bioluminescent signal,"metal salt concentration 2.5 mM, glutathione 0 mM",0.58 ± 0.29%
same,residual bioluminescent signal,"metal salt concentration 2.5 mM, glutathione 0.2 mM",0.87 ± 0.43%
same,residual bioluminescent signal,"metal salt concentration 2.5 mM, glutathione 2 mM",0.338 ± 0.34%
